Assay outcomes: PubChem, National Center for Advancing Translational Sciences (NCATS)
TDP1 block: qHTS Assay for Inhibitors of Tyrosyl-DNA Phosphodiesterase (TDP1) | recombinant TDP1, AlphaScreen DNA substrate cleavage | Potency, µM (highest dose often 130 µM), for the others: top-dose activity change, negative = inhibition, actives largely listed as inhibitors | 350,000 compounds, 0.28% hits | AID 485290, 2010; note: potency is the fitted concentration of half-maximal effect; % is set by controls: 0 for no effect and ±100 for the full control effect; nearly all actives have a fitted effect of over 40% in size
Target sequence (Q9NUW8 whole entry, looked up): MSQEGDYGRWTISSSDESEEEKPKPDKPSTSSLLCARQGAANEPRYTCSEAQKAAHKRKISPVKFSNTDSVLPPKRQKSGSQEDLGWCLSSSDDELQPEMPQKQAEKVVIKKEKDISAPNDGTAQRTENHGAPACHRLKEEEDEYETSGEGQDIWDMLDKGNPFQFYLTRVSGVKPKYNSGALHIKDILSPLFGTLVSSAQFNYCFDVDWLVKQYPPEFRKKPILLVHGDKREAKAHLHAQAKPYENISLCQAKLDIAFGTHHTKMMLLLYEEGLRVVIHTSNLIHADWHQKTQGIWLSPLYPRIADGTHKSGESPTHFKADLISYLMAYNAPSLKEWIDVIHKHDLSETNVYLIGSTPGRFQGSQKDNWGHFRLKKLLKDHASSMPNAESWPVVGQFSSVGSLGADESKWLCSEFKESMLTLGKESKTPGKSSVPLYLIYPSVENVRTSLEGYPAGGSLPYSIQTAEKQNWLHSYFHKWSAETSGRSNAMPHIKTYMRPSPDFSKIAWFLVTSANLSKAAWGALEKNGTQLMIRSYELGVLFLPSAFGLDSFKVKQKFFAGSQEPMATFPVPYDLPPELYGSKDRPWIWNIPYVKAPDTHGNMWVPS
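Recombinant E. coli-expressed Tdp1 (1 nM) preincubated with compound 15 min at RT, then 5'-biotin/3'-phosphotyrosine-FITC DNA substrate (15 nM) added for 5 min. AlphaScreen beads (10 ug/ml) added, 10 min RT; tyrosine-FITC cleavage read as signal loss.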
TGFb inhibitor: qHTS for Inhibitors of TGF-b; HepG2 CAGA-GFP TGF-b/SMAD3 reporter, GFP fluorescence, 18 h; TGF-beta stimulated, 500 pg/mL final; Potency, µM (titrated, usually from 46.1 µM), inactives show top-dose activity, negative = inhibition, most hits filed as inhibitors; 410,000 compounds, 1.2% hits; note: potency is the fitted concentration of half-maximal effect; % is set by controls: 0 for no effect and ±100 for the full control effect; nearly all actives have a fitted effect of over 65% in size
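Cell-based qHTS in HEPG2 carrying a CAGA-GFP Smad reporter; compounds added before 500 pg/mL final TGF-beta, 18 h incubation at 37 degrees C, GFP fluorescence quantified per cell by imaging cytometry.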
IL1B secr inh: qHTS for Inhibitors of Inflammasome Signaling: IL-1-beta AlphaLISA Primary Screen; AID 743279, 2014; THP-1 LPS/ATP IL-1B secretion, AlphaLISA, 16 h; stronger effect = lower value; 360,000 compounds, 4.7% hits; activity change, % at 57.5 µM; in the data active = activity change below about -50%; inconclusive = mostly about -30% to -49%; note: % is set by controls: 0 for no effect and ±100 for the full control effect
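Secreted IL-1B measured by AlphaLISA bead assay after 16 h compound exposure of THP-1 cells; compounds (final up to 57.5 uM) added 1 h before LPS (250 ng/mL) and ATP (1.25 mM) stimulation; lower signal means less secretion.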
TDP1 cell noCPT: qHTS for Inhibitors of human tyrosyl-DNA phosphodiesterase 1 (TDP1): qHTS in cells in absence of CPT; DT40 Tdp1-/- hTDP1 cells, no CPT, ATP luminescence, 48 h; Potency, µM (highest dose often 46.2 µM), without a hit: at the highest dose activity change, negative = growth inhibition, actives largely listed as inhibitors; 420,000 compounds, 15% hits; note: potency is the fitted concentration of half-maximal effect; % is set by controls: 0 for no effect and ±100 for the full control effect; nearly all actives have a fitted effect of over 55% in size
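Chicken DT40 Tdp1-/- cells complemented with human TDP1, screened without camptothecin (DMSO vehicle only), 400 cells/well. Compounds pin-transferred, cells incubated at 37 °C for at least 48 hr. Growth read as ATP-dependent luminescence (CellTiter-Glo, 30 min at RT).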
TDP1 cell CPT: qHTS for Inhibitors of human tyrosyl-DNA phosphodiesterase 1 (TDP1): qHTS in cells in presence of CPT | chicken DT40 Tdp1-/-;hTDP1 cells + 20 nM CPT, ATP luminescence, 48 h | Potency, µM (series often up to 46.2 µM), for inactives: at the top dose activity change, negative = growth inhibition, most hits filed as inhibitors | 420,000 compounds, 12% hits | AID 686979, 2013; note: potency is the fitted concentration of half-maximal effect; % is set by controls: 0 for no effect and ±100 for the full control effect; nearly all actives have a fitted effect of over 55% in size
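Chicken DT40 Tdp1-/- cells stably complemented with human TDP1 were seeded at 400 cells/well in medium containing 20 nM camptothecin, exposed to pin-transferred compounds, and grown at 37 °C for at least 48 hr. Viability was read as ATP luminescence.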
HepG2 tox: qHTS for Inhibitors of TGF-b: Cytotox Counterscreen; HepG2 CAGA-GFP viability, ATP luminescence, 18 h; Potency, µM (top dose mostly 46.1 µM), for the others: at the highest dose activity change, negative = cytotoxicity, hits mostly cytotoxic; 410,000 compounds, 0.76% hits; note: potency is the fitted concentration of half-maximal effect
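HepG2 CAGA-GFP cells (1000/well, DMEM with 1% FBS) received compound, then TGF-beta at 500 pg/mL final, and were incubated 18 hours at 37 degrees C. Viability was read by CellTiter-Glo luminescence. Media-only wells were set as complete cell-killing and DMSO as no toxicity.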
* = called active by the depositor; [ ] = dose if it differs, or a comment. Only some compounds are listed: those with a hit (about 18% of all), similar ones and a draw of the others. Unless noted, calls come from the whole dose curve; as a rule, active = well fitted curve in the direction sought with a large enough effect; inconclusive = small, poorly fitted or top-dose-only effect, or another doubt; inactive = no such curve, though single readings can be large; an effect the other way counts as inactive or inconclusive.

What do the screens show for `CCC1CCCCC1`?
TDP1 block: 11%

Results for Cc1ccc(N2CCN(C(=O)c3c(C)oc4ncn(CC(C)C)c(=O)c34)CC2)c(C)c1 ?
TDP1 block: 4%; TGFb inhibitor: -29%; TDP1 cell noCPT: 7.3µM*; TDP1 cell CPT: 29µM*; HepG2 tox: -20%

How did COc1cc(NC(=O)C2CC(c3ccccc3O)=NO2)cc(OC)c1OC (configuration not stated) do in these assays?
TGFb inhibitor: -16%; IL1B secr inh: -25; TDP1 cell noCPT: inconclusive; TDP1 cell CPT: -21%; HepG2 tox: -24%

What do the screens show for `O=c1cc(-c2ccccc2)nc(N2CCN(Cc3ccccc3)CC2)[nH]1`?
TDP1 block: 1%; TGFb inhibitor: 10%; IL1B secr inh: -5; TDP1 cell noCPT: 21µM*; TDP1 cell CPT: 18µM*; HepG2 tox: 4%

How did CN1C(=O)N(CC(=O)Nc2cccc(S(=O)(=O)N(C)c3ccccc3)c2)C(=O)C12CCCCC2 do in these assays?
TDP1 block: 0%; TGFb inhibitor: -2%; IL1B secr inh: -20; TDP1 cell noCPT: 21µM*; TDP1 cell CPT: inconclusive; HepG2 tox: 0%

What do the screens show for `CCC(Sc1nc2cc(OC)c(OC)cc2c(=O)n1Cc1ccco1)C(=O)NCCOC` (configuration not stated)?
TDP1 block: -4%; TGFb inhibitor: 0%; IL1B secr inh: 91; TDP1 cell noCPT: -28%; TDP1 cell CPT: -24%; HepG2 tox: -26%

How did O=S(=O)(Nc1ccc(F)cc1Cl)c1ccc(-c2cnc(C3CC3)o2)cc1 do in these assays?
TDP1 block: 7%; TGFb inhibitor: 14µM*; IL1B secr inh: 40; TDP1 cell noCPT: 0.73µM*; TDP1 cell CPT: 0.65µM*; HepG2 tox: -54%

Results for C[n+]1ccc(/C=C/c2ccc([N+](C)(C)C)cc2)c2ccccc21 ?
TGFb inhibitor: 4.5µM*; TDP1 cell noCPT: 0.16µM*; TDP1 cell CPT: 0.14µM*; HepG2 tox: -69%

How did CCCN(CC(=O)Nc1ccccc1OC)C(=O)CCNC(=O)c1ccccc1OC do in these assays?
TGFb inhibitor: -5%; IL1B secr inh: 3; TDP1 cell noCPT: 3%; TDP1 cell CPT: 0%; HepG2 tox: -7%

Results for O=C(CSc1n[nH]c(-c2ccncc2)n1)Nc1ccccc1C(F)(F)F ?
TGFb inhibitor: 1%; IL1B secr inh: 32; TDP1 cell noCPT: 10µM*; TDP1 cell CPT: 18µM*; HepG2 tox: -8%

What do the screens show for `CN(C(=O)c1ccc(NC(=O)Cc2cccc(NC(=O)C3CCCN(C(=O)CCc4ccccc4)C3)c2)cc1)C1CC1` (configuration not stated)?
TGFb inhibitor: -24%; IL1B secr inh: 8; TDP1 cell noCPT: inconclusive; TDP1 cell CPT: inconclusive; HepG2 tox: -15%

Results for COc1ccc(CCN2CC(C(=O)NCCc3cccc(F)c3)CCC2=O)cc1 (configuration not stated) ?
TGFb inhibitor: -4%; IL1B secr inh: -6; TDP1 cell noCPT: 4%; TDP1 cell CPT: -6%; HepG2 tox: -12%

What do the screens show for `CCOC(=O)C1=CC[C@@H](c2ccccc2)N(S(=O)(=O)c2ccc(C)cc2)[C@H]1/C=C/c1ccccc1`?
TGFb inhibitor: inconclusive; IL1B secr inh: 0; TDP1 cell noCPT: 9.2µM*; TDP1 cell CPT: 13µM*; HepG2 tox: -11%

What do the screens show for `CCOC(=O)C1=C(CCc2ccccc2)NC(=O)NC1c1ccc(Br)cc1` (configuration not stated)?
TGFb inhibitor: 0%; IL1B secr inh: -20; TDP1 cell noCPT: inconclusive; TDP1 cell CPT: inconclusive; HepG2 tox: -20%

What do the screens show for `CS(=O)(=O)c1ccc(C(=O)OCC(=O)NC(=O)C2COc3ccccc3O2)cc1[N+](=O)[O-]` (configuration not stated)?
TDP1 block: -6%; TGFb inhibitor: -1%; IL1B secr inh: -59*; TDP1 cell noCPT: 18µM*; TDP1 cell CPT: 16µM*; HepG2 tox: -23%

How did COc1ccc2[nH]c3c(c2c1)CCN1C(=O)C(CC(=O)NCc2cccc(C(F)(F)F)c2)C[C@H](C(=O)N2CCCCC2)[C@@]31CCc1ccccc1 (some centres not stated) do in these assays?
TDP1 block: 3%[56.1 µM]; TGFb inhibitor: inconclusive; IL1B secr inh: inconclusive; TDP1 cell noCPT: inconclusive; TDP1 cell CPT: 16µM*; HepG2 tox: -27%

What do the screens show for `Cc1ccccc1OCCC(=O)N1CCN(S(=O)(=O)c2ccc(Br)cc2)CC1`?
TDP1 block: 1%[0.505 µM]; TGFb inhibitor: inconclusive; IL1B secr inh: -13; TDP1 cell noCPT: 23µM*; TDP1 cell CPT: inconclusive; HepG2 tox: 3%

What do the screens show for `CSc1cccc(CN2CCC(CO)(Cc3cccc(C(F)(F)F)c3)CC2)c1`?
TDP1 block: 4%; TGFb inhibitor: inconclusive; IL1B secr inh: -96*; TDP1 cell noCPT: 16µM*; TDP1 cell CPT: inconclusive; HepG2 tox: -110%

Results for CCOc1ccc(S(=O)(=O)N2CCC(C(=O)N3CCc4ccccc4C3)CC2)cc1 ?
TDP1 block: 3%[56.1 µM]; TGFb inhibitor: -12%; IL1B secr inh: -19; TDP1 cell noCPT: 15µM*; TDP1 cell CPT: inconclusive; HepG2 tox: 13%

How did Cc1c(Cc2ccccc2)c(=O)oc2cc(OCC(=O)NCC(O)c3ccccc3)ccc12 (configuration not stated) do in these assays?
TDP1 block: 6%; TGFb inhibitor: -39%; IL1B secr inh: 10; TDP1 cell noCPT: 18µM*; TDP1 cell CPT: inconclusive; HepG2 tox: -18%

What do the screens show for `Cc1ccc(C(=O)c2c3ccccc3[n+]([O-])n2CCC(N)=O)cc1`?
TGFb inhibitor: 14%; IL1B secr inh: 18; TDP1 cell noCPT: -9%; TDP1 cell CPT: 2%; HepG2 tox: 5%

How did COc1ccc(OC)c(S(=O)(=O)Nc2c(NC3CCCCC3)c3ccccc3oc2=O)c1 do in these assays?
TDP1 block: 3%; TGFb inhibitor: 7%; IL1B secr inh: -2; TDP1 cell noCPT: inconclusive; TDP1 cell CPT: inconclusive; HepG2 tox: 2%

What do the screens show for `COc1ccc(CNCCC(c2ccc(C)cc2)c2ccco2)cc1` (configuration not stated)?
TDP1 cell noCPT: 7.3µM*; TDP1 cell CPT: 12µM*; HepG2 tox: -93%
